Measured values: PubChem BioAssay (NCATS)
Inconclusive results are not listed. Unmarked numbers belong to inactive results. The source made the active and inactive calls. Calls follow the shape of the dose curve; as a rule, active = well fitted cell-killing curve with a large enough effect; inconclusive = small, poorly fitted or top-dose-only effect, or effect the other way; inactive = no such curve, though single readings can be large or run the other way.

Key:
[1] = Viability qHTS for spleen associated tyrosine kinase inhibitor (SYKi) naive MV4-11 cells (AID 1963823); conditions: MV4-11 AML viability, CellTiter-Glo luminescence, 72 h; series mostly up to 45 µM; also: nearly all actives have a fitted effect of over 40% in size
Procedure, shortened: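 Compounds were dispensed acoustically onto plates, MV4-11 cells (SYKi-naive) added at 500 per well, and plates incubated 72 hr at 37 C. CellTiter-Glo was added and luminescence measured after 10 min.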

[2] = Viability qHTS for spleen associated tyrosine kinase inhibitor (SYKi) drug resistant MV4-11 cells (AID 1963824); conditions: SYKi-resistant MV4-11 viability, CellTiter-Glo, 72 h; series mostly up to 45 µM; also: nearly all actives have a fitted effect of over 35% in size
Procedure, shortened: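 SYK-inhibitor-resistant MV4-11 AML cells were seeded at 500 per well onto compound and cultured 72 hours (37 °C, 5% CO2). CellTiter-Glo was then added, and after 10 min at room temperature, luminescence gave viability.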
Potency is read from the fitted curve at half-maximal effect.

SMILES	Potency [1]	Potency [2]	viability (% of control) [1]	viability, % of control [2]
COc1c/c(=C2\C=c3ccccc3=N2)[nH]/c1=C\c1[nH]c(C)cc1C	5.17 µM (active)	5.8 µM (active)		
CC1=C(C(=O)O)/C(=C/CO[C@@H]2O[C@H](COC(=O)/C=C/c3ccc(O)cc3)[C@@H](O)[C@H](O)[C@H]2O)C(O)C1 (stereo partly specified)	inactive	inactive		
O=C(Nc1cccc(Nc2nccc(Nc3cccc(C(F)(F)F)c3)n2)c1)C1CC1	1.84 µM (active)	1.84 µM (active)		
CC(C)CC1NC(=O)C(C)NC(=O)C(CC(C)C)OC(=O)CCCNC1=O (stereo unspecified)	inactive	inactive		
OC/C=C/c1ccc(O[C@@H]2O[C@H](CO)[C@@H](O)[C@H](O)[C@H]2O)cc1	inactive	inactive		
CC/C(=C(/CC)c1ccc(O)cc1)c1ccc(O)cc1	16.6 µM (active)	18.6 µM (active)		
CC(C)CN(C[C@@H](O)[C@H](Cc1ccccc1)NC(=O)O[C@@H]1CO[C@H]2OCC[C@H]21)S(=O)(=O)c1ccc(N)cc1	inactive	inactive		
CCC(=O)c1cc(-c2ccc(Cl)cc2)n(-c2ccc(S(N)(=O)=O)cc2)c1C	20.6 µM (active)	16.4 µM (active)		
COc1ccc(/C=C/C(=O)O[C@H]2[C@@H]3C=CO[C@@H](O[C@@H]4O[C@H](CO)[C@@H](O)[C@H](O)[C@H]4O)[C@@H]3[C@@]3(CO)O[C@@H]23)cc1O	inactive	inactive		
OCC(CO)(CO)NCC(O)Cn1c2ccc(Cl)cc2c2cc(Cl)ccc21 (stereo unspecified)	20.6 µM (active)	11.6 µM (active)		
C=CC(C)(O)CC/C=C(\C)C(=O)O[C@@H]1[C@@H](O)[C@H](OC(C)(C=C)CC/C=C(\C)C(=O)O[C@@H]2O[C@H](CO)[C@@H](O)[C@H](O)[C@H]2O)O[C@H](CO)[C@H]1OC(=O)/C(C)=C/CCC(C)(O)C=C (stereo partly specified)			87.6% [at 9.25 µM]	77.6% [at 9.25 µM]
CN[C@H](C(=O)N[C@H](C(=O)N(C)[C@H](/C=C(\C)C(=O)O)C(C)C)C(C)(C)C)C(C)(C)c1ccccc1	inactive	inactive		
CC(C)CC(=O)O[C@@H]1O[C@H](CO)[C@@H](O[C@H]2O[C@H](C)[C@@H](N[C@H]3C=C(CO)[C@@H](O[C@H]4O[C@H](CO)[C@@H](O[C@H]5O[C@H](CO)[C@@H](O[C@H]6O[C@H](CO)[C@@H](O)[C@H](O)[C@H]6O)[C@H](O)[C@H]5O)[C@H](O)[C@H]4O)[C@H](O)[C@H]3O)[C@H](O)[C@H]2O)[C@H](O)[C@H]1O			82.5% [at 9.25 µM]	101% [at 9.25 µM]
Oc1cccc(Nc2ncnc3sc4c(c23)CCCC4)c1	4.11 µM (active)	5.8 µM (active)		
CC1OC(OCC2OC(OC3CCC4(C)C(CCC5(C)C4CC=C4C6CC(C)(C)CCC6(C(=O)OC6OC(CO)C(O)C(O)C6O)CCC45C)C3(C)CO)C(O)C(O)C2O)C(O)C(O)C1O (stereo unspecified)			79.6% [at 9.25 µM]	96.2% [at 9.25 µM]
CC(C)(CC(=O)N1CCCC1)NCC(=O)N1C[C@@H](F)C[C@H]1C#N	inactive	inactive		
CC/C=C\CCO[C@@H]1O[C@H](CO[C@@H]2OC[C@H](O)[C@H](O)[C@H]2O)[C@@H](O)[C@H](O)[C@H]1O	inactive	inactive		
C=C1CCC2[C@](C)(CCC[C@@]2(C)C=O)[C@H]1CC/C(C)=C/CO (stereo partly specified)	20.6 µM (active)	20.6 µM (active)		
COC1OC(O)C2(CCC3(O2)C(C)CC2OC(=O)C4(C)CCCC3(C)C24)C1O (stereo unspecified)	inactive	inactive		
CN(CCCNC(=O)c1ccc2nc3c(c(Cl)c2c1)CCCC3)Cc1ccccc1	5.8 µM (active)	8.2 µM (active)		
COC1CC(O[C@H]2CC[C@]3(C)C4CC[C@]5(C)C(C6=CC(=O)OC6)=CCC56OC46CC[C@@H]3C2)OC(C)C1O[C@@H]1O[C@H](CO[C@@H]2O[C@H](CO)[C@@H](O)[C@H](O)[C@H]2O)[C@@H](O)[C@H](O)[C@H]1O (stereo partly specified)	1.55 µM (active)	1.38 µM (active)		
CC1=C(C)C(=O)OC(C(C)(O)C2CCC3C4CC=C5CC(OC6OC(COC7OC(CO)C(O)C(O)C7O)C(O)C(O)C6O)CC(O)C5(C)C4CCC32C)C1 (stereo unspecified)	inactive	inactive		
C[C@@H]1O[C@@H](O[C@H]2[C@H](OC(=O)[C@]34CCC(C)(C)C[C@H]3C3=CCC5[C@@]6(C)C[C@H](O)[C@H](O[C@@H]7O[C@H](CO[C@@H]8OC[C@H](O)[C@H](O)[C@H]8O)[C@@H](O)[C@H](O)[C@H]7O)C(C)(C)C6CC[C@@]5(C)[C@]3(C)C[C@H]4O)OC[C@@H](O)[C@@H]2O)[C@H](O)[C@H](O[C@@H]2OC[C@](O)(CO)[C@H]2O)[C@H]1O[C@@H]1OC[C@H](O)[C@H](O[C@@H]2OC[C@@H](O)[C@H](O)[C@H]2O)[C@H]1O (stereo partly specified)			72% [at 9.25 µM]	85% [at 9.25 µM]
